Most compounds without a hit are left out; they make up all but 2.4% or so of the library.
MITF act – activators of MITF-driven TRPM1 promoter activity in SK-MEL-5 cells; activation, % at 12.5 µM; SK-MEL-5 TRPM1-promoter luciferase, 24 h; % of positive control, neutral wells = 0; actives 0.75% (n = 300,000);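 active = mean activation of at least 80% with every replicate also reaching 80%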
DYRK1A inh – Dyrk1A (rat) kinase inhibition; actives 0.43% (n = 310,000); inhibition, % at 12.5 µM; Q63470; ADP-Glo luminescence, NFATc1 peptide; AID 504441
Wnt bcat act – Wnt/beta-catenin pathway activation | activation, % at 9.35 µM | Wnt/beta-catenin reporter cell assay, activator, plate reader | actives 1.2% (n = 300,000); in the data active = activation above about 30%, passing the limit was not always enough
INS-1E GSIS act – GLuc luminescence reporter in INS-1E cells, primary screen for activators of glucose-dependent secretion of insulin; INS-1E GLuc reporter insulin secretion, 2-3 h; activation, % at 16.6 µM; actives 0.61% (n = 370,000);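 active = lowest replicate activation of at least 40%, so every replicate reaches that level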
miR122 inh – inhibitors of miR-122 in Huh7 cells; Huh7 miR-122 Renilla luciferase sensor, 48 h; neutral wells = 0, positive control = 100; AID 602342; activation (reporter increase), % at 12.5 µM; actives 0.3% (n = 340,000);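 active = mean replicate activation score at least 90 and every replicate individually at or above 90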;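 also: higher luciferase means less miR-122 activity so hits act as miR-122 inhibitors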
NSD2 HMT inh – inhibitors of human histone methyltransferase NSD2. actives 0.54% (n = 310,000). inhibition, % at 12.5 µM. NSD2 peptide methylation, AlphaScreen, 120 min. O96028. AID 743445
Target sequence (O96028 whole entry, looked up): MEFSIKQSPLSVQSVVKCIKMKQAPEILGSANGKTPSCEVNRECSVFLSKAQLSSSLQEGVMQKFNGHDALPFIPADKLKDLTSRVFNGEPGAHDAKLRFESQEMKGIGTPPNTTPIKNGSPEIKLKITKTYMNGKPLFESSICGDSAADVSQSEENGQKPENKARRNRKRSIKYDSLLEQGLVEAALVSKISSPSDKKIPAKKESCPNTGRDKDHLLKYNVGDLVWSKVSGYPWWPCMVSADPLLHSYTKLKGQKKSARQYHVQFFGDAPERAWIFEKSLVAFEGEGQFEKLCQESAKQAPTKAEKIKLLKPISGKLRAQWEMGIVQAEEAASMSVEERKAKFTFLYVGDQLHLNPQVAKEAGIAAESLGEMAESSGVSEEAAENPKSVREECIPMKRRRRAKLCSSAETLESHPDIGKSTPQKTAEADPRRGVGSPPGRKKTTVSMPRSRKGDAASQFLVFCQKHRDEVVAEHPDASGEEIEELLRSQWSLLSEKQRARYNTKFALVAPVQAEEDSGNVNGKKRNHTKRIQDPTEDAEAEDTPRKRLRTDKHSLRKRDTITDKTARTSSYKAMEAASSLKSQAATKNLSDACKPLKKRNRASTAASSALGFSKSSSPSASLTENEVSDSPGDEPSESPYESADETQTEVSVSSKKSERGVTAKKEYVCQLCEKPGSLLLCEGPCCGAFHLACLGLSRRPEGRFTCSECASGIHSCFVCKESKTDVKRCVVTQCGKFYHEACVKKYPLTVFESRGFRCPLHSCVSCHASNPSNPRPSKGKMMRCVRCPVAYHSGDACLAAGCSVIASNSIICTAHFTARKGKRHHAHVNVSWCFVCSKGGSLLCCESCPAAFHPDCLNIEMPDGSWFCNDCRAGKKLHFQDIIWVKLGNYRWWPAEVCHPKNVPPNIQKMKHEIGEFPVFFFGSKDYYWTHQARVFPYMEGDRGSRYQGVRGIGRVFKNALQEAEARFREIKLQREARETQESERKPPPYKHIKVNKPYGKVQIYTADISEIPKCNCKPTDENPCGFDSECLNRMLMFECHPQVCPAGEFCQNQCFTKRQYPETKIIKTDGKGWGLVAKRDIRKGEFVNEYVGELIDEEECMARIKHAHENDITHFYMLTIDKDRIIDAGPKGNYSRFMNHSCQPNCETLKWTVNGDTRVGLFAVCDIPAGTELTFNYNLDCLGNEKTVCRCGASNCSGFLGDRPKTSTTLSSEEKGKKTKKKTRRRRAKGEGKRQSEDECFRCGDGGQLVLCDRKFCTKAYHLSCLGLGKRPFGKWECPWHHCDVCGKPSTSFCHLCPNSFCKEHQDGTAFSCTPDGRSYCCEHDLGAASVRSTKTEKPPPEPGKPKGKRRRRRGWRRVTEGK
A number is an active result. Rule as the data show it, unless noted: active = inhibition above about 50%; inactive = the rest.

For CN(N=Nc1ccccc1C(=O)O)C1CCCCC1 the results were Wnt bcat act 38, miR122 inh inactive and NSD2 HMT inh inactive.
COc1ccccc1-n1nc(C)cc1N was read as MITF act inactive, DYRK1A inh inactive, Wnt bcat act inactive, INS-1E GSIS act inactive, miR122 inh inactive and NSD2 HMT inh inactive.
Screening O=C(C1CCC1)N1CC(=O)N2[C@H](C1)[C@H](c1ccc(C#Cc3cccc(F)c3)cc1)[C@@H]2CO returned INS-1E GSIS act inactive.
`COc1cc(N)c2ncccc2c1SC` gave Wnt bcat act inactive and NSD2 HMT inh inactive.
For CC(C)c1ccc(OCC(=O)N2CCCCCC2)c(Br)c1 the results were MITF act inactive, DYRK1A inh inactive, Wnt bcat act 43.4, INS-1E GSIS act inactive, miR122 inh inactive and NSD2 HMT inh inactive.
Cc1ccccc1OCc1nnc2c3cnn(C)c3ncn12 was read as MITF act 90, DYRK1A inh inactive, INS-1E GSIS act inactive and miR122 inh inactive.
C[C@H]1CN([C@@H](C)CO)C(=O)c2cccc(NS(C)(=O)=O)c2O[C@@H]1CN(C)Cc1ccc(-c2ccccc2)cc1 was read as INS-1E GSIS act inactive and miR122 inh inactive.
For CC1(C(=O)NCc2ccccc2)CN(S(C)(=O)=O)CC(=O)N1C1CC1 (stereo not drawn) the results were Wnt bcat act inactive, INS-1E GSIS act 65 and NSD2 HMT inh inactive.
CC1CCCCN1CCNC(=O)c1cc2c(-c3ccccc3F)nn(C)c2s1 (stereo not drawn) was read as MITF act inactive, DYRK1A inh inactive, Wnt bcat act inactive, INS-1E GSIS act inactive and miR122 inh inactive.
CN(C)C(=O)C[C@@H]1C[C@H]2c3cc(NC(=O)NC4CCCCC4)ccc3O[C@H]2[C@H](CO)O1 was read as INS-1E GSIS act inactive and miR122 inh inactive.
`CCn1c(C)nc2cc(C(=O)N/N=C(\C)c3ccccc3O)ccc21` gave MITF act 89.6, Wnt bcat act inactive, INS-1E GSIS act inactive and NSD2 HMT inh inactive.
COc1ccc2c(c1)C(C)=CC(C)(C)N2S(=O)(=O)c1ccc(Br)cc1 was read as MITF act inactive, DYRK1A inh inactive, Wnt bcat act inactive, INS-1E GSIS act inactive, miR122 inh 114 and NSD2 HMT inh inactive.
CC(C)(C)c1ccc(/C=N/NC(=O)C2CCCC2)cc1 was read as MITF act inactive, DYRK1A inh inactive, Wnt bcat act inactive, INS-1E GSIS act inactive, miR122 inh inactive and NSD2 HMT inh inactive.
`C[C@H](CO)N1C[C@H](C)[C@H](CN(C)S(=O)(=O)c2cn(C)cn2)OCCCC[C@H](C)Oc2ccc(NS(=O)(=O)c3ccc(F)cc3)cc2C1=O` gave INS-1E GSIS act inactive and miR122 inh inactive.
CC(=O)c1sc(N/N=C/c2cccc([N+](=O)[O-])c2)nc1C was read as MITF act 105.0, DYRK1A inh inactive, Wnt bcat act inactive, INS-1E GSIS act inactive and NSD2 HMT inh inactive.
`O=C(Cc1ccc(Cl)cc1)Nc1ncc([N+](=O)[O-])s1` gave MITF act inactive, Wnt bcat act inactive, INS-1E GSIS act inactive and NSD2 HMT inh inactive.
For O=C(NCc1ccc(F)cc1)[C@@H]1[C@@H](CO)[C@@H]2Cn3c(cccc3=O)[C@H]1N2CC1CC1 the results were INS-1E GSIS act inactive and miR122 inh inactive.
CC(=O)Nc1ccc(S(=O)(=O)Nc2cccc(-c3nc4ccccc4o3)c2)cc1 was read as DYRK1A inh inactive, miR122 inh 138 and NSD2 HMT inh inactive.
`O=C(Cc1ccccn1)N1CC(=O)N2[C@H](CO)[C@H](c3ccc(C#CC4CCCC4)cc3)[C@@H]2C1` gave INS-1E GSIS act inactive.
Screening C[C@H]1CN([C@@H](C)CO)S(=O)(=O)c2ccc(C3=CCCC3)cc2O[C@@H]1CN(C)C(=O)c1ccncc1 returned INS-1E GSIS act inactive and miR122 inh inactive.
CCC(OC(=O)c1ccc(S(C)(=O)=O)c([N+](=O)[O-])c1)C(=O)NC1C2CC3CC(C2)CC1C3 (stereo not drawn) was read as Wnt bcat act inactive, INS-1E GSIS act inactive and miR122 inh inactive.
`O=C(O)CCC1(CCC(=O)O)CCCC(CCC(=O)O)(CCC(=O)O)C1=O` gave MITF act inactive, DYRK1A inh inactive, Wnt bcat act inactive, INS-1E GSIS act 47, miR122 inh inactive and NSD2 HMT inh inactive.
O=C(NNC(=S)Nc1ccc(Br)cc1)c1cccnc1 was read as MITF act inactive, DYRK1A inh inactive, Wnt bcat act inactive, INS-1E GSIS act inactive, miR122 inh inactive and NSD2 HMT inh inactive.
COc1ccc(CCNc2oc(-c3ccc(OC)c(OC)c3)nc2P(=O)(OC)OC)cc1OC was read as MITF act inactive, DYRK1A inh inactive, INS-1E GSIS act 67.9 and NSD2 HMT inh inactive.
Screening C[C@@H]1CN([C@H](C)CO)C(=O)Cc2cc(NC(=O)Nc3ccc(C(F)(F)F)cc3)ccc2O[C@H]1CN(C)C(=O)Nc1ccc(F)cc1 returned INS-1E GSIS act inactive and miR122 inh inactive.
`Cc1nnc(SCc2ccccc2)nc1-c1ccccc1` gave MITF act 88, DYRK1A inh inactive, Wnt bcat act inconclusive, INS-1E GSIS act inactive and miR122 inh inactive.
Cc1ccc(/C=C2\Sc3ccccc3C2=O)s1 was read as MITF act inactive, DYRK1A inh inactive, Wnt bcat act 72, miR122 inh inactive and NSD2 HMT inh inactive.
Screening CN(C)C(CNC(=O)c1cc2ccccc2oc1=O)c1ccccc1 (stereo not drawn) returned MITF act 98.9, DYRK1A inh inactive, Wnt bcat act inactive, INS-1E GSIS act inactive, miR122 inh inactive and NSD2 HMT inh inactive.
CC(=O)N1c2ccc(S(=O)(=O)NCCc3ccccc3)cc2CC1C (stereo not drawn) was read as MITF act inactive, DYRK1A inh inactive, Wnt bcat act inactive, INS-1E GSIS act inactive, miR122 inh 153.0 and NSD2 HMT inh inactive.
`O=C(Nc1ccccc1)C(=O)Nc1ccc2c(c1)N(C(=O)C1CC1)CCC2` gave MITF act 92.2, Wnt bcat act 41.8, INS-1E GSIS act inactive and NSD2 HMT inh inactive.
Screening Cc1ccc(NC(=O)CN(C)C(=O)CCOc2cccc(C)c2)cc1 returned MITF act inactive, DYRK1A inh inactive, Wnt bcat act 31, INS-1E GSIS act inactive and NSD2 HMT inh inactive.
N#Cc1ccc(-c2ccc3c(c2)[C@H]2[C@H](CCN2C(=O)c2ccncc2)[C@H](CO)N3)cc1 was read as INS-1E GSIS act inactive and miR122 inh inactive.
C[C@@H]1CCCCO[C@H](CN(C)S(=O)(=O)c2ccccc2)[C@H](C)CN([C@@H](C)CO)C(=O)c2cc(NC(=O)CCCN(C)C)ccc2O1 was read as INS-1E GSIS act inactive and miR122 inh inactive.
CCNC(=O)C[C@@H]1C=C[C@@H](NS(=O)(=O)c2ccc(F)cc2)[C@H](CO)O1 was read as INS-1E GSIS act inactive and miR122 inh inactive.
S=C1NC(c2ccccc2)=NCN1c1ccccc1 was read as DYRK1A inh inactive, Wnt bcat act 41.6, miR122 inh inactive and NSD2 HMT inh inactive.
O=C(N/N=C/c1cccc(F)c1)c1ccc(Cl)cc1 was read as MITF act 96, DYRK1A inh inactive, Wnt bcat act inactive, INS-1E GSIS act inactive, miR122 inh inactive and NSD2 HMT inh inactive.

Compound activity (PubChem BioAssay)
